Measurements reported in PubChem BioAssay (NCI).
The panel holds about 83,000 compounds, 20% with a hit somewhere; the sample as a whole holds those more often.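 Testing used 96-well plates and a 48-hour single-concentration exposure. Example: -40 means 40% of the starting cells died.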 Values without a mark were called inactive. Calls of active or inactive are those of the source. Rule for the calls: active = growth percent below 10; inactive = the rest.

Assays:
Experiment in all cases: NCI-60 one-dose screen, 48 h (100 = growth as untreated, 0 = no growth, -100 = all killed)
Conditions in all cases: 10 µM unless noted
T-47D breast = tested on: T-47D breast
BT-549 breast = tested on: BT-549 breast
MDA-MB-435 melanoma = tested on: MDA-MB-435 melanoma
MCF7 breast = tested on: MCF7 breast
HCT-116 colon = tested on: HCT-116 colon
HCC-2998 colon = tested on: HCC-2998 colon
KM12 colon = tested on: KM12 colon
SW-620 colon = tested on: SW-620 colon

| Structure (SMILES) | growth (T-47D breast) | growth (BT-549 breast) | growth (MDA-MB-435 melanoma) | growth (MCF7 breast) | growth (HCT-116 colon) | growth (HCC-2998 colon) | growth (KM12 colon) | growth (SW-620 colon) |
| --- | --- | --- | --- | --- | --- | --- | --- | --- |
| Oc1ccc(CSc2nnc(-c3ccncc3)n2-c2ccccc2)c2cccnc12 | 14.5% | 41.9% | 20% | 2.74% (active) | 22.5% | 35.9% | 16.9% | – |
| N#C/C(=C\c1ccc(Cl)cc1Cl)C(N)=O | 93.7% | 102% | 98.5% | 76.2% | 74% | 103% | 103% | – |
| Cn1ccnc1C(=O)/C=C/c1ccc(C(=O)Nc2ccc(NC(=O)CCNC(=O)c3csc(Br)n3)cc2)cc1 | 58.9% | 65.4% | 44.2% | 17.7% | 20.5% | 106% | 33.3% | – |
| C=C(C)C(=O)O[C@H]1C[C@@]2(C)OC(=CC2=O)/C(CO)=C\[C@H]2OC(=O)C(=C)[C@H]12 | -5.88% (active) | -7.7% (active) | -71% (active) | -7.53% (active) | -53.7% (active) | – | -8.61% (active) | -61.3% (active) |
| CN1CCN(Cc2ccc(NC(=O)c3cncc(C#Cc4cnc5ccc(NC6CCOCC6)nn45)c3)cc2C(F)(F)F)CC1 | -66.2% (active) | -94.4% (active) | -70.2% (active) | -60.3% (active) | -79% (active) | -19.8% (active) | -42.1% (active) | – |
| N#Cc1c(-c2ccccc2)cc(-c2c[nH]c3ccccc23)nc1-c1c[nH]c2ccccc12 | 86.7% | 94.7% | 103% | 95% | 103% | 93.6% | 103% | – |
| CC1OC(O[C@@H]2[C@H](O)C(CO)OC(O[C@H]3COC(O[C@H]4CC[C@]5(C)[C@H]6CC[C@]78OC[C@@]9(CC[C@](C)(C=O)C[C@H]97)C(=O)C[C@@]8(C)[C@]6(C)CC[C@H]5C4(C)C)[C@@H](O)[C@@H]3O)[C@H]2OC2OC[C@@H](O)[C@@H](O)[C@@H]2O)[C@@H](O)[C@@H](O)[C@H]1O (stereo not given in full) | 81.3% | 104% | 105% | 87.7% | 89.1% | – | 97% | 104% |
| Cn1cc(-c2nn3cc(-c4ccncc4)nc3s2)c2cc(Cl)ccc21 | 31.3% | 46% | 14.5% | 17% | -52.9% (active) | 36.3% | 56.5% | – |
| CC1(C)CC[C@]2(C(=O)O)CC[C@]3(C)C(=CCC4[C@@]5(C)C[C@@H](O)[C@@H]6OC(c7ccccc7O)OC[C@@]6(C)C5CC[C@]43C)C2C1 (stereo not given in full) | 57.7% | 42.4% | 77.5% | 62.8% | 4.38% (active) | 34.9% | 24.5% | – |
| C/C(=C(/c1ccc(O)cc1)c1ccc(OCCN2CCCCCC2)cc1)c1ccccc1 | 20.5% | 61.1% | 52.4% | 10.2% | 28.2% | 34.8% | 43.2% | – |
| Cn1cc(-c2nn3cc(-c4cccnc4)nc3s2)c2ccccc21 | 27.7% | 22.2% | -39.1% (active) | 15.8% | 16.8% | 60.2% | – | – |
| C=C1C(=O)O[C@@H]2C[C@@H](C)/C=C\C(=O)[C@](C)(OC(C)=O)C[C@H](OC(=O)/C(C)=C\C)[C@@H]12 | -72.8% (active) | -9.56% (active) | -53.4% (active) | 11.2% | -70.3% (active) | – | 11.9% | -29.5% (active) |
| C/C(=C(/c1ccc(O)cc1)c1ccc(OCCN2CCCC2)cc1)c1ccc(Cl)cc1 | 24.9% | 89.6% | 20% | 5.58% (active) | 36.6% | 17.2% | – | – |
| O=C(CSc1nnc(-c2cccs2)n1-c1ccccc1)Nc1ccc(F)cc1 | 84.7% | 99.3% | 80.8% | 91.9% | 86.3% | 125% | – | – |
| C=CCn1c(SCC(=O)Nc2ccc(OC)cc2)nnc1-c1ccc(Cl)cc1 | 95.5% | 106% | 90.1% | 94.9% | 91.2% | 99.6% | 92.4% | – |
| CN1CCN(c2ccc3c(c2)nc(NNC(=O)c2ccncn2)c2cccn23)CC1 | 32.7% | 45.2% | 27.5% | 17.6% | 23.6% | 22.3% | 17.4% | – |
| O=C(/C=C1\C=CN(CCCCO)c2ccccc21)n1ccc2ccccc21 | 99.6% | 112% | 106% | 95.8% | 108% | 112% | – | – |

| Structure (SMILES) | growth (T-47D breast) | growth (BT-549 breast) | growth (MDA-MB-435 melanoma) | growth (MCF7 breast) | growth (HCT-116 colon) | growth (HCC-2998 colon) | growth (KM12 colon) | growth (SW-620 colon) |
| --- | --- | --- | --- | --- | --- | --- | --- | --- |
| Nc1nc(N)c2c(n1)NC(c1ccc(Cl)cc1)CC(c1ccc(Nc3nc(NCCO)nc(Nc4ccc(Cl)cc4)n3)cc1)=N2 (stereo not given) | 51.9% | 58.3% | 5.23% (active) | -75.1% (active) | -84.8% (active) | 18.6% | 11.5% | – |
| C#Cc1ccc(NC(=O)c2ccc(/C=C/C(=O)c3nccn3C)cc2)c(F)c1 | 14.6% | 40.2% | 27.9% | 11% | 18% | 82.6% | 23.5% | – |
| Cc1cc(=O)n2nc(-c3cn(C)c4ccc(Cl)cc34)sc2n1 | 50.8% | 108% | 99% | 14.5% | 86.3% | 102% | 94.1% | – |
| CCC(C)[C@H]1OC(=O)[C@H](C(C)C)N(C)C(=O)[C@@H](C(C)C)OC(=O)[C@H](C(C)C)N(C)C(=O)[C@@H](C(C)CC)OC(=O)[C@H](C(C)C)N(C)C1=O (stereo not given in full) | 3.65% (active) | 0.725% (active) | 16.1% | 8.27% (active) | 8.58% (active) | 23.4% | 15.7% | – |
| CC(=O)c1ccc(NC(=O)COc2ccc(C3SCC(=O)N3c3ccc(Br)cc3)cc2)cc1 (stereo not given) | 88.7% | 95.7% | 102% | 89.6% | 91% | 103% | 98.2% | – |
| CN(C)c1ccc(/C=N/Nc2nc(N/N=C/c3ccc(N(C)C)cc3)nc(N3CCOCC3)n2)cc1 | 94.7% | 106% | 104% | 54.8% | 35.7% | 103% | 104% | – |
| Oc1ccc(CSc2nnc(-c3ccc(Br)cc3)o2)c2cccnc12 | 28.5% | 43% | 29.3% | 16% | 23% | 44.9% | 19.1% | – |
| Cc1cc(=O)n2nc(-c3c[nH]c4ccccc34)sc2n1 | 92.2% | 108% | 103% | 73.2% | 109% | 107% | 101% | – |
| CC(=O)NC(C)(C)C(=O)N1CCC[C@H]1C(=O)NC(C)(C)C(=O)N[C@@H](C)C(=O)NC(C)(C)C(=O)NC(C)(C)C(=O)N[C@@H](CCC(N)=O)C(=O)NC(C)(C)C(=O)N[C@H](C(=O)NC(C)(C)C(=O)NCC(=O)N[C@@H](CC(C)C)C(=O)NC(C)(C)C(=O)N1CCC[C@H]1C(=O)N[C@H](C(=O)NC(C)(C)C(=O)NC(C)(C)C(=O)N[C@@H](CCC(N)=O)C(=O)N[C@@H](CCC(N)=O)C(=O)N[C@H](CO)Cc1ccccc1)C(C)C)C(C)C | 10% [4.25 µM] | -56.1% [4.25 µM] (active) | 17% [4.25 µM] | 12.4% [4.25 µM] | 24.1% [4.25 µM] | 39.7% [4.25 µM] | 35.7% [4.25 µM] | – |
| C=C(C)C(=O)O[C@H]1C[C@@]2(C)OC(=CC2=O)/C(C)=C\[C@H]2OC(=O)C(=C)[C@H]12 | -0.517% (active) | -9.12% (active) | -57.4% (active) | 11.7% | -68.5% (active) | – | -8.25% (active) | -41.7% (active) |
| C=C1C(=O)O[C@@H]2C[C@@H](C)[C@H](OC)CC(=O)[C@](C)(OC(C)=O)C[C@H](OC(=O)/C(C)=C\C)[C@@H]12 | 46.9% | 83.7% | 82.8% | 56.5% | 5.78% (active) | – | 93.7% | 15.6% |
| O=C1NC(=O)/C(=C/c2ccc(OCc3cc4ccccc4nc3Cl)cc2)S1 | 87.8% | 123% | 98.3% | 91.6% | 98.1% | 105% | – | – |
| O=C(NNc1nc2cc(F)c(F)cc2n2cccc12)c1ncccn1 | 14.8% | 36.8% | 26.1% | 16.9% | 31.2% | 62.4% | 25.6% | – |
| C=C(C)[C@@H]1CC[C@]2(C(=O)NCCCN(CCC#N)CCC#N)CC[C@]3(C)[C@H](CC[C@@H]4[C@@]5(C)CCC(=O)C(C)(C)[C@@H]5CC[C@]43C)[C@@H]12 | 91.2% | 118% | 101% | 84.9% | 97.1% | 104% | 95.9% | – |
| Oc1ccc(CSc2nnc(-c3ccc(Oc4ccccc4)cc3)n2-c2ccccc2)c2cccnc12 | 4.84% (active) | 21.7% | 13.7% | 4.86% (active) | 14.5% | 30.3% | 17.7% | – |
| Cc1nn(-c2ccccc2)c2nc(CCl)[nH]c(=O)c12 | 66% | 100% | 97.9% | 16.4% | 24.9% | 108% | – | – |
